The source made the active and inactive calls. Unless noted, the rule behind the calls is not given here.

Assay [1] has as its system Wnt5a (protein binding on small-molecule microarray). The assay is described as follows: Wnt5a binders on small-molecule microarray, primary screen, biophysical, 635/667 nm fluorescence (AID 1142).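 Note: fluorescence read at 667 nm with signal to noise per printed feature.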 Conditions: 635 nm fluorescence, higher = more signal.
Assay [2] in a line: cell viability in Huh7 cells, primary screen, cytotoxicity control for HCV replication inhibitor project, CellTiter-Glo luminescence, basal, 48 h (AID 1143).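 Note: Huh7 hepatoma cells carrying a hepatitis C replication reporter with no stimulus; test concentration not given here.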 Conditions: Huh7 HCV replicon, higher = more signal, called active from +8 up or from −8 down. For orientation: In ATP-based viability assays light output follows the ATP content of the culture.
Assay [3] is described as follows: P. aeruginosa biofilm formation inhibitors, primary screen, PAO1 strain, BacTiter-Glo luminescence, LB-PBS (AID 1144). Conditions: 12 h, higher = more signal.
Assay [4] is described as follows: CREB reporter modulators without forskolin, primary screen, cell-based, PC12, CRE-LacZ reporter, unstimulated (AID 1145). Conditions: no forskolin, luminescence, 4.5 h, higher = more signal, called active from +8 up or from −8 down.
Assay [5] can be described thus: CREB reporter modulators under forskolin, primary screen, cell-based, PC12, CRE-LacZ reporter, forskolin-stimulated (AID 1146).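 Note: PC12 cells with 6xCRE LacZ reporter stimulated by forskolin 10 µM; beta-galactosidase reporter signal reflecting CREB driven transcription.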 Conditions: luminescence, 4.5 h, higher = more signal, called active from +8 up or from −8 down.
Assay [6] addresses Streptavidin (Streptomyces avidinii) (UniProt P22629). The assay is described as follows: streptavidin binders on small-molecule microarray, primary screen, artefact control for SMM compound annotation, biophysical, 635/667 nm fluorescence (AID 1147).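 Note: signal reflects streptavidin binding to arrayed compounds as a control protein.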 Conditions: streptavidin binding, higher = more signal.
The nature of assay [7]: small-molecule binders of probe aInhba, primary screen, biochemical, small-molecule microarray, 635/667 nm fluorescence (AID 1148).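 Note: score merges 667nm spot fluorescence with signal-to-noise for antibody binding to printed compounds.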 Conditions: higher = more signal.
The target of assay [8] is Torsin-1A (Homo sapiens) (UniProt O14656). The assay is described as follows: torsin A binders from cell lysate, primary screen, small-molecule microarray, wild-type, 635/667 nm (AID 1149). Conditions: COS7 hTOR1A-WT lysate, 635 nm fluorescence, higher = more signal.
Chain of Torsin-1A (Homo sapiens) (O14656 whole entry, looked up): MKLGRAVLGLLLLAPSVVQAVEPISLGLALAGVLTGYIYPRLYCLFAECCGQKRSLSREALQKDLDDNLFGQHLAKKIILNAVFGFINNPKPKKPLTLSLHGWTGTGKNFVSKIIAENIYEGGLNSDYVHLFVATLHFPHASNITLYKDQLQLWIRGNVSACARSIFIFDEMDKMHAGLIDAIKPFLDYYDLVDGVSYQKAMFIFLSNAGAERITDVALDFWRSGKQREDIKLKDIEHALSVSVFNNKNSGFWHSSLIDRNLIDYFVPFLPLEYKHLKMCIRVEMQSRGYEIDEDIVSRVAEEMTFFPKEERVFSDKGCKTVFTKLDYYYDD
Assay [9] shares this target. Kind of assay: small-molecule binders of mutant TOR1A in lysate, primary screen, cell lysate, small-molecule microarray, COS7 lysate, 635/667 nm fluorescence (AID 1150).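 Note: score pools 667 nm emission and signal to noise measuring lysate protein binding.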 Conditions: COS7 hTOR1A mutant lysate, 635 nm fluorescence, higher = more signal.
The subject of assay [10] is Sonic hedgehog protein (Shh). The assay is described as follows: small-molecule binders of Shh protein, primary screen, biochemical, small-molecule microarray, 635/667 nm fluorescence (AID 1151).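 Note: Shh protein binding to compounds spotted on small-molecule microarray slides; score combines spot fluorescence intensity with signal-to-noise across triplicate slides.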 Conditions: small-molecule microarray binding, 635 nm fluorescence; higher = more signal.
Assay [11] in a line: E. coli DRC41 culture turbidity changes, primary screen, E. coli filamentation inducer project, strain DRC41, OD650, 48 h (AID 1152).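 Note: E. coli MC1000 strain DRC41 lacking acrAB efflux pump and sulA.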 Conditions: E. coli DRC41 (acrAB sulA), higher = more signal, called active from +8 up or from −8 down.
Assay [12] can be described thus: small-molecule binders of probe aLefty1, primary screen, biochemical, small-molecule microarray, 635/667 nm fluorescence (AID 1153).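 Note: score merges spot fluorescence with signal-to-noise ratio from the scanned slide images.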 Conditions: higher = more signal.
A short description of assay [13]: PSAC antagonists in infected red cells, primary screen, cell-based, P. falciparum Indochina, OD700, 1 h (AID 1154). Conditions: P. falciparum Indochina infected RBC osmotic lysis, higher = more signal, called active from +8 up or from −8 down.
Assay [14] is described as follows: PSAC antagonists in infected red cells, primary screen, cell-based, P. falciparum Indochina, OD700, 2 h (AID 1155).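 Note: lysis reports solute entry through the parasite surface anion channel PSAC; channel blockers reduce lysis of infected cells.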 Conditions: P. falciparum Indochina infected erythrocytes, osmotic lysis OD700; higher = more signal, called active from +8 up or from −8 down.
Assay [15] can be described thus: osmotic lysis modulators in infected erythrocytes, primary screen, PSAC antagonist project, cell-based, P. falciparum Indochina, OD700, 3 h (AID 1156). Conditions: higher = more signal, called active from +8 up or from −8 down.
A short description of assay [16]: PSAC antagonists in infected red cells, primary screen, cell-based, P. falciparum Indochina, OD700, 18 h (AID 1157). Conditions: P. falciparum Indochina infected erythrocytes, osmotic lysis OD700, 18 h; higher = more signal, called active from +8 up or from −8 down.
Assay [17] can be described thus: modulators of S6 phosphorylation in cells, primary screen, cell-based, A549, cytoblot, luminescence, serum-stimulated (AID 1158).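 Note: serum-stimulated A549 lung adenocarcinoma cells; signal is phosphorylated S6 detected by cytoblot immunostaining with HRP secondary.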 Conditions: A549 phospho-S6 cytoblot, 5 h, higher = more signal.
The target in assay [18] is NADPH oxidase 2 (Homo sapiens) (UniProt P04839). Kind of assay: NOX2-dependent H2O2 signal modulators, primary screen, NOX inhibitor project, cell-based, HEK293-NOX2, PMA-stimulated, Amplex Red fluorescence (AID 1159). Note: test concentration not given here. Conditions: 45 min, higher = more signal, called active from +8 up or from −8 down.
Chain of NADPH oxidase 2 (Homo sapiens) (P04839 whole entry, looked up): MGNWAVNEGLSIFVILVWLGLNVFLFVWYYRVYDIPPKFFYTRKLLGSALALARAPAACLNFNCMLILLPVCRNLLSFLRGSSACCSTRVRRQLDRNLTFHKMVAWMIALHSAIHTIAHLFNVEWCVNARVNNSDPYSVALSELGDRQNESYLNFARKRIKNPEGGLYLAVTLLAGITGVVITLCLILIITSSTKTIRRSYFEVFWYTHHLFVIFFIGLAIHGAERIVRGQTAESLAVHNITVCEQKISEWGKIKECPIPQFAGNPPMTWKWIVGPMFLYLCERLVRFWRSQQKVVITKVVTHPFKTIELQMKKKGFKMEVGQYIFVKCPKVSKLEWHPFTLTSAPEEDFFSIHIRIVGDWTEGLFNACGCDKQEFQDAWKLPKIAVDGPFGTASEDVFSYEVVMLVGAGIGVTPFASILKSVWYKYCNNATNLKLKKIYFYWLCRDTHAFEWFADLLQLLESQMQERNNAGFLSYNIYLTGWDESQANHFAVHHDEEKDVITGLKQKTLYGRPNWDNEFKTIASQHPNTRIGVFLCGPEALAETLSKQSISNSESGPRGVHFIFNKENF
Assay [19] concerns the target NADPH oxidase 4 (Homo sapiens) (UniProt Q9NPH5). The assay is described as follows: NOX4-dependent H2O2 signal modulators, primary screen, NOX inhibitor project, cell-based, HEK293-NOX4, tetracycline-induced, Amplex Red fluorescence (AID 1160). Conditions: 45 min, higher = more signal, called active from +8 up or from −8 down.
In assay [20] the target is NADPH oxidase 5 (Homo sapiens) (UniProt Q96PH1). Kind of assay: NOX5-dependent H2O2 signal modulators, primary screen, NOX inhibitor project, cell-based, HEK293-NOX5, Amplex Red fluorescence (AID 1161). Conditions: HEK293-NOX5, ionomycin, 45 min, higher = more signal.
Chain of NADPH oxidase 5 (Homo sapiens) (Q96PH1 whole entry, looked up): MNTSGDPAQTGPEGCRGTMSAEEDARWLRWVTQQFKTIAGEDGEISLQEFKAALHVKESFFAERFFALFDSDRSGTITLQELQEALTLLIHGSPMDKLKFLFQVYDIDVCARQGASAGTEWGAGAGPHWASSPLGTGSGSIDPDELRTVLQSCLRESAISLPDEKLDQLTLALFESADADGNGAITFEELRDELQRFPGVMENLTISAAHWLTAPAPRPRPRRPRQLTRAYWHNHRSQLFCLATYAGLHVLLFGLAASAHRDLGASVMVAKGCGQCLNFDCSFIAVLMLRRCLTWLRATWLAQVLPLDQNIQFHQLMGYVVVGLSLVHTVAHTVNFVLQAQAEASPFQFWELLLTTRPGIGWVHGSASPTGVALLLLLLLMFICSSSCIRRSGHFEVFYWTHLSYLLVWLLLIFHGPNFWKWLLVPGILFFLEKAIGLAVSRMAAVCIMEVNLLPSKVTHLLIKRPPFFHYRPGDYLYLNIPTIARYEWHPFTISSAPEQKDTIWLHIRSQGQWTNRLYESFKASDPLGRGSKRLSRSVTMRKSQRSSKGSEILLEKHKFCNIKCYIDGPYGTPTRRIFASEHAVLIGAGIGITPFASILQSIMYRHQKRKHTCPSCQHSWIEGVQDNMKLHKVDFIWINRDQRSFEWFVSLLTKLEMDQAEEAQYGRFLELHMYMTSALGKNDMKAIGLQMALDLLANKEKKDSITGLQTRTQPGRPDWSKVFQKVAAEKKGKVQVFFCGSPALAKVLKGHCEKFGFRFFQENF

Chain of Streptavidin (Streptomyces avidinii) (P22629 whole entry, looked up): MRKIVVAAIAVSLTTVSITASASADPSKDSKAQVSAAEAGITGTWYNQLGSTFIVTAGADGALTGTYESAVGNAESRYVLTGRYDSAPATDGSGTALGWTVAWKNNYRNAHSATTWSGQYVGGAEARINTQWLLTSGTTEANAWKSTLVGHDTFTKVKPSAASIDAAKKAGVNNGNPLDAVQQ
Chain of NADPH oxidase 4 (Homo sapiens) (Q9NPH5 whole entry, looked up): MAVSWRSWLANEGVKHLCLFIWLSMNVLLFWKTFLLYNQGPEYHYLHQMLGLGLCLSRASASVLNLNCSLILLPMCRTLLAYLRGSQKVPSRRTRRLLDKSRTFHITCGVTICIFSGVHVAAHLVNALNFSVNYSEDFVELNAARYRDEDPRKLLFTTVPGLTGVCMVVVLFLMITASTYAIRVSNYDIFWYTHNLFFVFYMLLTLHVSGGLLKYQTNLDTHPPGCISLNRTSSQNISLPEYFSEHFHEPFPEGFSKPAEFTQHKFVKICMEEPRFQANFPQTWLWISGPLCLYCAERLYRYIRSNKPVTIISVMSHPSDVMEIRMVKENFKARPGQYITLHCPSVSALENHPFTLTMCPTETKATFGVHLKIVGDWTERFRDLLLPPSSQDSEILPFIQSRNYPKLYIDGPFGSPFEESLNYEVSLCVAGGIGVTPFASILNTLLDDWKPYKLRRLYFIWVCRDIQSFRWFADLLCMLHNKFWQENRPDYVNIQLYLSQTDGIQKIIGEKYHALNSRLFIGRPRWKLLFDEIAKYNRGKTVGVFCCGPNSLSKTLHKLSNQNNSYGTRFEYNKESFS

For `CC(C)C[C@@H]1NC(=O)[C@@H]2C[C@H](C(=O)NCCCCCCN)[C@H](c3cccc(OCCO)c3)N2C1=O`, the composite z-score worked out at 0.0254 in assay [1]; 0.919 in assay [6]; 0.747 in [7]; 0.255 with Torsin-1A (Homo sapiens) [8]; 1.73 with Torsin-1A (Homo sapiens) [9]; 2 in [10]. In assay [12], the composite z-score stood at 0.393. Also, the z-score is -0.214 (inactive) in [2]; -1.74 (inactive) in assay [3]; -0.675 (inactive) in [4]; 0.348 (inactive) in assay [5]; 0.831 (inactive) in [11]; 3.69 (inactive) in assay [13]. Further, the z-score in assay [14] is 0.73 (inactive); in assay [15], 3.36 (inactive); in [16], 0.227 (inactive); in [17] it was -0.256; in assay [18], 2.24 (inactive); in assay [19] it was 1.36 (inactive). In assay [20], the z-score is 1.99.
Take `COc1ccc([Si](C)(C)[C@@H]2[C@@H](CCO)O[C@]3(C(=O)N(Cc4cccc(NC(=O)[C@H](C)O)c4)c4ccccc43)[C@H]2C)cc1`: the composite z-score is 0.736 in assay [1]; 0.887 in [6]; -0.128 in [7]; 0.23 in the assay with Torsin-1A (Homo sapiens) [8]; 0.97 with Torsin-1A (Homo sapiens) [9]; 0.533 in assay [10]. In assay [12], this molecule registered a composite z-score of 0.286. Besides, the z-score in assay [2] was -8.02 (active); in assay [3], -1.07 (inactive); in assay [4], 10.2 (active); in [5], -1.88 (inactive); in assay [11], -1.19 (inactive); in assay [13], 9.14 (active). The z-score in assay [14] is 2.91 (inactive); in [15] it was -1.04 (inactive); in assay [16], 1.35 (inactive); in assay [17], -0.472; in assay [18], -0.881 (inactive); in assay [19], 0.436 (inactive). The molecule also returned a z-score in [20] of -0.256.
Take `Cc1ccc(N2C(=O)c3ccccc3[C@@H](C(=O)NCCCN(C)C)[C@@H]2c2ccc(CO)cc2)nc1`: the composite z-score in assay [1] is -0.198; in assay [6] it was 0.0893; in assay [7], -0.477; with Torsin-1A (Homo sapiens) [8], 0.276; with Torsin-1A (Homo sapiens) [9], 0.011; in assay [10] it was 0.0381. This molecule showed a composite z-score in assay [12] of -0.724. The z-score in [2] was 0.492 (inactive); in [3], 0.252 (inactive); in [4], 0.208 (inactive); in assay [5], -1.35 (inactive); in assay [11] it was 0.0376 (inactive); in assay [13], 1.06 (inactive). Also, the z-score was 0.392 (inactive) in [14]; 0.591 (inactive) in assay [15]; 0.304 (inactive) in assay [16]; -0.337 in assay [17]; 0.911 (inactive) in assay [18]; 0.115 (inactive) in [19]. In addition, the z-score in assay [20] came to 0.513.
With `NC(=O)[C@@]1(Cc2ccccc2)COC(c2ccc(OCCCO)cc2)=N1`, the composite z-score in assay [1] is 0.0546; in assay [6], -0.504; in [7] it was 0.105; with Torsin-1A (Homo sapiens) [8] it was -0.475; with Torsin-1A (Homo sapiens) [9], 0.709; in assay [10], -0.429. For the same molecule, in assay [12], the composite z-score was determined as 0.533. The z-score in assay [2] was 0.257 (inactive); in assay [3] it was 0.126 (inactive); in assay [4] it was 2.24 (inactive); in assay [5], -1.34 (inactive); in [11], 0.917 (inactive); in [13] it was 17.5 (active). The z-score in assay [14] was 2.55 (inactive); in [15], 0.121 (inactive); in assay [16], -0.0697 (inactive); in [17] it was -0.468; in assay [18] it was -0.519 (inactive); in [19] it was -1.4 (inactive). Also, the z-score in [20] is -2.14.
Consider `CCOC(=O)C[C@H]1[C@H](OC(=O)c2cc3ccccc3oc2=O)[C@@H](NC(=O)CC(C)C)c2cc(OCCCO)ccc2N1C(=O)c1ccc2ccccc2n1`, for which the composite z-score in assay [1] was -0.0457; in [6] it was 0.138; in assay [7] it was -0.128; with Torsin-1A (Homo sapiens) [8] it was -0.0914; in the assay with Torsin-1A (Homo sapiens) [9], 0.234; in [10], 1.41. Moreover, in assay [12], the composite z-score was -0.0061. Besides, the z-score is 0.152 (inactive) in assay [2]; 0.152 (inactive) in assay [3]; 4.46 (inactive) in assay [4]; 0.446 (inactive) in assay [5]; -0.618 (inactive) in assay [11]; 9.02 (active) in assay [13]. For the same molecule, the z-score in [14] is 1.25 (inactive); in [15], 0.609 (inactive); in [16] it was 0.647 (inactive); in assay [17] it was -0.679; in assay [18], 1.01 (inactive); in assay [19], 1.23 (inactive). This molecule displayed a z-score in assay [20] of 0.7.
Consider `CCOC(=O)C[C@H]1[C@H](OC(=O)c2ccccc2-c2ccccc2)[C@@H](NC(=O)c2ccc3ccccc3n2)c2cc(OCCCO)ccc2N1C(=O)Cc1ccc(OC)cc1`, for which the composite z-score in assay [1] was 0.0204; in [6], -0.0997; in [7] it was 0.0442; in the assay with Torsin-1A (Homo sapiens) [8] it was 0.253; in the assay with Torsin-1A (Homo sapiens) [9], 0.0746; in assay [10], 0.336. Moreover, in assay [12], the composite z-score was 0.0986. In addition, the z-score in [2] was -0.109 (inactive); in [3], 0.485 (inactive); in assay [4], 1.03 (inactive); in [5], 0.349 (inactive); in assay [11] it was -0.783 (inactive); in assay [13], 5.91 (inactive). Besides, the z-score was 1.11 (inactive) in assay [14]; -0.0433 (inactive) in assay [15]; 0.549 (inactive) in assay [16]; -0.303 in assay [17]; 0.0348 (inactive) in [18]; 1.25 (inactive) in [19]. The molecule also had a z-score in assay [20] of 0.76.
Consider `C=CCNC(=O)[C@@H]1[C@H]2C(=O)O[C@H](c3ccccc3)[C@H](c3ccccc3)N2[C@H](c2ccc(OCCO)cc2)[C@@]12C(=O)N(C(=O)OCCOC)c1ccc(C#Cc3ccc(OC)cc3)cc12`, for which the composite z-score was 0.0609 in assay [1]; 0.613 in assay [6]; 0.0497 in [7]; 0.105 with Torsin-1A (Homo sapiens) [8]; -0.0165 with Torsin-1A (Homo sapiens) [9]; 1.88 in assay [10]. This molecule yielded a composite z-score in [12] of 0.302. Further, the z-score is -2.81 (inactive) in assay [2]; 0.543 (inactive) in assay [3]; 0.476 (inactive) in [4]; -0.222 (inactive) in assay [5]; -0.0604 (inactive) in assay [11]; 3.58 (inactive) in assay [13]. For the same molecule, the z-score in assay [14] was 1.28 (inactive); in assay [15], 0.0207 (inactive); in assay [16] it was 0.776 (inactive); in [17], -0.492; in assay [18], 1.78 (inactive); in assay [19] it was 0.437 (inactive). The molecule further gave a z-score in assay [20] of 0.986.
Regarding `CCC#CCN(Cc1ccccc1Br)[C@H](/C=C/C1CC1)[C@@H](O)Cc1ccccc1`, the composite z-score was -0.679 in assay [1]; -0.529 in [6]; -0.154 in [7]; -0.806 with Torsin-1A (Homo sapiens) [8]; 0.0257 with Torsin-1A (Homo sapiens) [9]; -0.643 in assay [10]. In assay [12], this molecule showed a composite z-score of -0.13. Besides, the z-score in [2] is -2.43 (inactive); in assay [3] it was -1.23 (inactive); in assay [4], 2.67 (inactive); in assay [5], -0.835 (inactive); in [11], 2.06 (inactive); in assay [13], -0.224 (inactive). Also, the z-score in assay [14] was -0.834 (inactive); in [15], -0.239 (inactive); in assay [16], -1.53 (inactive); in assay [17] it was 1.62; in assay [18] it was 0.214 (inactive); in assay [19], 1.07 (inactive). The molecule also returned a z-score in assay [20] of -1.2.

The values above are taken from PubChem BioAssay.
